The record followed here is the supplement of paper PMC8540655.

The test has as its system Aedes aegypti larvae. The test is described as follows: larval motility relative to same well at 0 h (fraction); higher = more motile (less active compound), active = 0.4 or less. The following applies: 10 µM. A digest of the protocol: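 Relative motility is the score of a well divided by its own score at the first recording. Movies were made with INVAPP at 0, 2 and 24 h, each having 200 frames at 100 ms intervals. Larvae of Aedes aegypti, from 18–24 h hatches in pond salt solution with yeast at 25 °C, sat at about 10 per well (100 µL) in 96-well plates with compounds at 10 µM and 1% v/v DMSO. Solvent and larvicide control wells were included on every plate, and values are medians of three independent larval batches.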

Molecules are shown by their SMILES.

Take `Clc1ccc(COC(Cn2ccnc2)c2ccc(Cl)cc2Cl)c(Cl)c1` (centres undefined): the larval motility was 0.499 (inactive) (2 h) and 0.677 (inactive) (24 h).

Turning to `CCc1cc(Nc2cc(=O)n(CCN3CCN(C(=O)c4ccccc4)CC3)c(=O)[nH]2)ccc1C`, the larval motility by setting is: (2 h) 1.11 (inactive); (24 h) 1.07 (inactive).

For the compound `Nc1nc(O)c(Br)c(-c2ccccc2)n1`, the larval motility is 0.633 (inactive) (2 h) and 0.648 (inactive) (24 h).

For the compound `CCCCc1ccc(-c2cc(C(=O)O)cc(-c3ccc(Cl)cc3)n2)cc1`, the larval motility is 0.642 (inactive) (2 h) and 0.563 (inactive) (24 h).

On to `O=C(Cc1ccccc1F)Nc1nc2ccccc2[nH]1`, for which the larval motility is 0.888 (inactive) (2 h) and 0.669 (inactive) (24 h).

As to `CC(C)(C)c1ccc(C(=O)NC(=O)N2CCCc3ccccc32)cc1`, the larval motility reads like this: (2 h) 0.973 (inactive); (24 h) 0.629 (inactive).

For `CCCCOC(=O)Nc1cc2nc(C3CCCCC3)[nH]c2cc1N(CC)CC`, the larval motility is, setting by setting: (2 h) 0.544 (inactive); (24 h) 0.594 (inactive).

On to `CC(=O)O[C@H]1C[C@@]2(C)[C@@H](C[C@@H](O)[C@H]3[C@@]4(C)CC[C@@H](O)[C@@H](C)[C@@H]4CC[C@@]32C)/C1=C(\CCC=C(C)C)C(=O)O`, for which the larval motility was 0.95 (inactive) (2 h) and 0.825 (inactive) (24 h).

With `COc1cc2c(O)c3c(c(-c4ccc5c(c4)OCO5)c2cc1OC)C(=O)OC3`, the larval motility runs as follows: (2 h) 0.887 (inactive); (24 h) 0.868 (inactive).

`CO[C@@]1(NC(=O)Cc2cccs2)C(=O)N2C(C(=O)O)=C(COC(N)=O)CS[C@@H]21`: the larval motility is 0.909 (inactive) (2 h) and 1.17 (inactive) (24 h).

As for `Nc1nnnn1CCOc1c2[nH]c3ccc(Cl)cc3c2cc2c1[nH]c1ccc(Cl)cc12`, the larval motility (2 h) is 0.958 (inactive) and the larval motility (24 h) is 1.16 (inactive).

As for `O=C(Nc1ccc(N2CCN(C(=O)c3ccccc3)CC2)cc1)c1ccc2c(c1)OCO2`, the larval motility (2 h) was 0.946 (inactive) and the larval motility (24 h) is 0.971 (inactive).

In the case of `COc1cccc(N2CCN(C3=Nc4c(F)cccc4[C@H](CC(=O)O)N3c3cc(C(F)(F)F)ccc3OC)CC2)c1`, the larval motility is 1.02 (inactive) (2 h) and 1.01 (inactive) (24 h).

With `O=C(Nc1nnc(-c2ccccc2)o1)c1ccc(F)cc1`, the larval motility (2 h) was 0.832 (inactive) and the larval motility (24 h) is 0.868 (inactive).

In the case of `CC(C)(C)c1ccc(Oc2ccc(N)cc2)cc1`, the larval motility by setting is: (2 h) 0.91 (inactive); (24 h) 1.33 (inactive).

As for `COc1cc(C)c2c(Oc3cccc(C(F)(F)F)c3)c(OC)cc(NC(C)CCCN)c2n1` (centres undefined), the larval motility is 0.654 (inactive) (2 h) and 0.385 (active) (24 h).

On to `O=C(NCc1ccc2c3c(cccc13)C(=O)N2)c1cccs1`, for which the larval motility by setting is: (2 h) 0.944 (inactive); (24 h) 0.861 (inactive).

For the compound `CC1(C)CC(NC(=O)C(=O)Nc2ccc(Cl)cc2)CC(C)(C)N1`, the larval motility (2 h) was 0.977 (inactive) and the larval motility (24 h) is 0.896 (inactive).

With `C[C@H](NC(=O)C(=O)Nc1ccccc1C(C)(C)C)C(=O)N[C@@H](CC(=O)O)C(=O)COc1c(F)c(F)cc(F)c1F`, the larval motility is, setting by setting: (2 h) 0.777 (inactive); (24 h) 1.23 (inactive).

As to `Nc1nc(C(F)(F)F)cc2c1[nH]c(=O)n2Cc1ccccc1`, the larval motility by setting is: (2 h) 0.857 (inactive); (24 h) 0.614 (inactive).

Regarding `CC[C@@H]1C(=O)OC[C@@H]1Cc1cncn1C`, the larval motility by setting is: (2 h) 1.22 (inactive); (24 h) 0.972 (inactive).

Take `O=C(NCc1ccccc1Cl)c1cnc2ccccc2n1`: the larval motility reads like this: (2 h) 1.23 (inactive); (24 h) 0.674 (inactive).

Turning to `O=C(CCc1ccc2c(c1)OCO2)NCc1ccc(-c2ccccc2F)cc1`, the larval motility reads like this: (2 h) 0.778 (inactive); (24 h) 0.677 (inactive).

As to `COc1ccccc1NC(=O)c1ccccc1Sc1ccc([N+](=O)[O-])cc1`, the larval motility is, setting by setting: (2 h) 0.911 (inactive); (24 h) 0.861 (inactive).

`OC1O[C@H](CSc2ccc(F)cc2)[C@@H](O)[C@H]1O` (some centres undefined): the larval motility by setting is: (2 h) 1.09 (inactive); (24 h) 1.32 (inactive).

Turning to `N#C/C(=C1/SC[C@H](c2ccc(Cl)cc2Cl)S1)n1ccnc1`, the larval motility (2 h) was 0.983 (inactive) and the larval motility (24 h) was 1 (inactive).

With `N=C(N)NCCCCC(=O)Nc1cc(C(F)(F)F)cc(NC(=O)c2cc(C(=O)Nc3cc(C(F)(F)F)cc(NC(=O)CCCCNC(=N)N)c3O[C@@H]3CCNC3)ncn2)c1O[C@@H]1CCNC1`, the larval motility is 0.425 (inactive) (2 h) and 0.764 (inactive) (24 h).

As for `Nc1cccc(-c2nc(N)nc(NC3Cc4ccccc4C3)n2)c1`, the larval motility (2 h) is 1.08 (inactive) and the larval motility (24 h) is 0.803 (inactive).

Turning to `Nc1cc(-c2nc3ccccc3[nH]2)n[nH]c1=O`, the larval motility was 1.17 (inactive) (2 h) and 1.18 (inactive) (24 h).

As to `O=C(NCc1ccc(F)cc1)c1c(O)c2ncccc2[nH]c1=O`, the larval motility runs as follows: (2 h) 0.718 (inactive); (24 h) 0.908 (inactive).

Turning to `C[C@@H](NC(=O)c1ccccc1-c1ccccc1)B(O)O`, the larval motility was 0.616 (inactive) (2 h) and 0.615 (inactive) (24 h).

As for `Oc1ccc(NCc2ccccc2OCc2ccccc2)cc1`, the larval motility is, setting by setting: (2 h) 0.844 (inactive); (24 h) 1.62 (inactive).

`COc1ccc(C2CNC(=O)C2)cc1OC1CCCC1` (centres undefined): the larval motility (2 h) is 0.834 (inactive) and the larval motility (24 h) was 0.959 (inactive).

With `O=C1NC(=O)C(Br)=C1Br`, the larval motility is, setting by setting: (2 h) 0.672 (inactive); (24 h) 0.484 (inactive).

On to `COc1c(NC(=O)[C@H]2CC[C@@H](COc3ccc([N+](=O)[O-])cc3)CC2)c(F)cc2c(=O)c(C(=O)O)cn(C3CC3)c12`, for which the larval motility was 1.02 (inactive) (2 h) and 0.873 (inactive) (24 h).

For `O=c1cc(OCc2ccccc2)ccn1Cc1ccccc1`, the larval motility by setting is: (2 h) 1.27 (inactive); (24 h) 1.69 (inactive).

In the case of `CCOC(=O)/C=C/[C@H](C[C@@H]1CCNC1=O)NC(=O)[C@H](CC)n1cccc(NC(=O)c2cc(C)on2)c1=O`, the larval motility was 1.27 (inactive) (2 h) and 0.871 (inactive) (24 h).

Regarding `COC(=O)Nc1nc2c(C)cccc2[nH]1`, the larval motility (2 h) is 0.678 (inactive) and the larval motility (24 h) was 0.778 (inactive).

Consider `CC(=O)Oc1ccccc1C(=O)Nc1ncc([N+](=O)[O-])s1`, for which the larval motility was 1.58 (inactive) (2 h) and 0.824 (inactive) (24 h).

As to `NS(=O)(=O)c1ccc(NC(=O)NC(c2ccccc2)c2ccccc2)cc1`, the larval motility by setting is: (2 h) 0.491 (inactive); (24 h) 0.689 (inactive).

In the case of `O=C(c1ccc(F)cc1)N1CCN2C(=O)c3ccccc3C12c1ccccc1` (centres undefined), the larval motility (2 h) was 1.12 (inactive) and the larval motility (24 h) was 0.984 (inactive).

As to `CCc1oc2ccccc2c1C(=O)c1ccc(O)cc1`, the larval motility (2 h) is 1.07 (inactive) and the larval motility (24 h) is 1.17 (inactive).

Regarding `Oc1ccc2[nH]c(-c3ccccc3)nc2c1`, the larval motility by setting is: (2 h) 0.633 (inactive); (24 h) 0.514 (inactive).

Consider `Oc1c(C(Nc2nc3ccccc3s2)c2ccc(OC(F)F)cc2)ccc2cccnc12` (centres undefined), for which the larval motility (2 h) was 0.53 (inactive) and the larval motility (24 h) was 1.26 (inactive).

As for `CC(C)(C)c1cc(C(=O)/C(C#N)=N/Nc2cccc(Cl)c2)no1`, the larval motility runs as follows: (2 h) 1.14 (inactive); (24 h) 1.21 (inactive).

For `CCCC(=O)OCCc1ccccc1`, the larval motility (2 h) was 0.51 (inactive) and the larval motility (24 h) was 0.648 (inactive).

Consider `C[C@H]1COc2c(N3CCN(C)CC3)c(F)cc3c(=O)c(C(=O)O)cn1c23`, for which the larval motility was 0.447 (inactive) (2 h) and 0.712 (inactive) (24 h).

`O=[N+]([O-])c1ccc2c(CCc3c[nH]c4ccccc34)c[nH]c2c1`: the larval motility runs as follows: (2 h) 1.12 (inactive); (24 h) 0.813 (inactive).

With `CCC(CC)[C@H](NC(C)=O)[C@@H]1[C@H](O)[C@@H](C(=O)O)C[C@H]1NC(=N)N`, the larval motility runs as follows: (2 h) 0.729 (inactive); (24 h) 1.91 (inactive).

In the case of `C[C@@H]1O[C@@H]1P(=O)(O)O`, the larval motility reads like this: (2 h) 0.617 (inactive); (24 h) 0.856 (inactive).

`O=C(O)c1sccc1S(=O)(=O)n1ccc2cc(Br)ccc21`: the larval motility by setting is: (2 h) 0.657 (inactive); (24 h) 0.741 (inactive).

As to `Cc1ccc(C)c(OCCCCCCN2C[C@H](O)[C@@H](O)[C@H](O)[C@H]2CO)c1`, the larval motility reads like this: (2 h) 0.635 (inactive); (24 h) 0.552 (inactive).
